Experimental data as given in PubChem BioAssay AID1159580 (chemical genetic matrix, 2015).
“And” between values parts separate entries of the source, which are not always exact repeats. Identical values can stand only once. The campaign covered roughly 5,500 compounds. About 2,000 (36%) were called active. Another 18% or so got no clear call; they are omitted. No stated cut-off is given here; in the data, active means normalized growth mostly below about 0.91 (no sharp cut-off); inconclusive means no clear call, values can overlap the other calls; inactive means mostly above about 0.92. Some of the results follow.

Experiment: chemical genetic growth profiling, strain panel (AID 1159580);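 further: tested at 20 µM; growth read once vehicle control cultures reached saturation at 30 °C; 1 = growth at the plate median or of vehicle wells; lower values mean less growth of the strain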
Conditions: S. cerevisiae deletion strains, growth OD

Measured: normalized growth

CCCC(C)C1(CC)C(=O)NC(=O)NC1=O (configuration not stated)
inactive: locus YAL013W, strain DEP1, active compounds read low 1.01 | locus YAL021C, strain ccr4, active compounds read low 0.996 | locus YAL026C, strain drs2, active compounds read low 1 | locus YAL030W, strain snc1, active compounds read low 1 | locus YBL061C, strain skt5, active compounds read low 1 | locus YBR009C, strain hhf1, active compounds read low 1.01 | locus YBR021W, strain FUR4, active compounds read low 1 | locus YBR023C, strain chs3, active compounds read low 1 | locus YBR171W, strain sec66, active compounds read low 1 | locus YBR229C, strain ROT2, active compounds read low 1.01 | locus YBR231C, strain swc5, active compounds read low 0.994 | locus YBR279W, strain paf1, active compounds read low 1 | locus YCL011C, strain gbp2, active compounds read low 1 | locus YCL016C, strain dcc1, active compounds read low 0.999 | locus YCL029C, strain bik1, active compounds read low 1.03 | locus YCL061C, strain MRC1, active compounds read low 1 | locus YCL069W, strain vba3, active compounds read low 0.998 | locus YCR088W, strain abp1, active compounds read low 0.996 | locus YDL005C, strain med2, active compounds read low 0.992 | locus YDL035C, strain GPR1, active compounds read low 1.03 | locus YDL040C, strain nat1, active compounds read low 1 | locus YDL074C, strain BRE1, active compounds read low 1.03 | locus YDL101C, strain DUN1, active compounds read low 1.02 | locus YDL134C, strain PPH21, active compounds read low 1.02 | locus YDL185W, strain tfp1, active compounds read low 1.02 | locus YDL192W, strain arf1, active compounds read low 1.02 | locus YDR001C, strain nth1, active compounds read low 0.998 | locus YDR069C, strain doa4, active compounds read low 1 | locus YDR101C, strain arx1, active compounds read low 1.01 | locus YDR137W, strain rgp1, active compounds read low 1.03 | locus YDR150W, strain NUM1, active compounds read low 1.02 | locus YDR159W, strain sac3, active compounds read low 0.995 | locus YDR162C, strain NBP2, active compounds read low 1.03 | locus YDR195W, strain ref2 0.982 | locus YDR297W, strain sur2, active compounds read low 1 | locus YDR318W, strain mcm21, active compounds read low 1.03 | locus YDR334W, strain swr1, active compounds read low 1.01 | locus YDR335W, strain msn5, active compounds read low 1 | locus YDR388W, active compounds read low 1.01 | locus YDR392W, strain spt3, active compounds read low 1.02 | locus YDR502C, strain sam2, active compounds read low 1.02 | locus YEL003W, strain gim4, active compounds read low 1.01 | locus YEL037C, strain rad23, active compounds read low 0.992 | locus YEL061C, strain CIN8 (second series), active compounds read low 1 | locus YEL061C, strain CIN8, active compounds read low 1.01 | locus YER015W, strain faa2, active compounds read low 1 | locus YER016W, strain bim1, active compounds read low 1.03 | locus YER110C, active compounds read low 1.01 | locus YER111C, strain swi4, active compounds read low 0.988 | locus YER155C, strain BEM2 (second series), active compounds read low 0.999 | locus YER155C, strain BEM2, active compounds read low 1.01 | locus YER167W, strain BCK2, active compounds read low 1.03 | locus YFR010W, strain ubp6, active compounds read low 1.01 | locus YGL078C, strain dbp3, active compounds read low 1.01 | locus YGL086W, strain mad1, active compounds read low 1.02 | locus YGL167C, strain pmr1, active compounds read low 1 | locus YGL173C, strain kem1, active compounds read low 0.993 | locus YGL227W, strain vid30, active compounds read low 0.99 | locus YGL240W, strain doc1, active compounds read low 0.989 | locus YGL248W, strain PDE1, active compounds read low 1.01 | locus YGL253W, strain hxk2, active compounds read low 1 | locus YGR078C, strain PAC10, active compounds read low 1.02 | locus YGR135W, strain pre9, active compounds read low 1 | locus YGR229C, strain SMI1, active compounds read low 1.02 | locus YGR252W, strain gcn5, active compounds read low 1.05 | locus YHR013C, strain ard1, active compounds read low 0.978 | locus YHR027C, strain rpn1, active compounds read low 1 | locus YHR030C, strain SLT2, active compounds read low 1.01 and 0.987 | locus YHR079C, strain IRE1 (second series), active compounds read low 1.02 | locus YHR079C, strain IRE1, active compounds read low 0.979 | locus YHR094C, strain hxt1, active compounds read low 1.01 | locus YHR129C, strain ARP1, active compounds read low 1 | locus YHR142W, strain chs7, active compounds read low 1 | locus YHR200W, strain rpn10, active compounds read low 1.02 | locus YIL066C, strain RNR3, active compounds read low 1.01 | locus YIL073C, strain SPO22, active compounds read low 1.08 | locus YIL125W, strain kgd1, active compounds read low 1.02 | locus YIR030C, strain dcg1, active compounds read low 1.02 | locus YJL092W, strain hpr5, active compounds read low 0.995 | locus YJL095W, strain BCK1 (second series), active compounds read low 1 | locus YJL095W, strain BCK1, active compounds read low 1.02 and 0.993 | locus YJL115W, strain asf1, active compounds read low 0.999 | locus YJL129C, strain trk1, active compounds read low 1.02 | locus YJL134W, strain LCB3, active compounds read low 1.01 | locus YJL154C, strain vps35, active compounds read low 1 | locus YJL164C, strain tpk1, active compounds read low 1.01 | locus YJL166W, strain qcr8, active compounds read low 1 | locus YJL168C, strain set2, active compounds read low 1.03 | locus YJL187C, strain SWE1 (second series), active compounds read low 1.01 | locus YJL187C, strain SWE1, active compounds read low 0.999 | locus YJR043C, strain POL32, active compounds read low 1.05 | locus YJR066W, strain TOR1, active compounds read low 0.954
